KCNQ2 inh: blocks the rat KCNQ2 potassium channel; O88943; CHO-K1 KCNQ2, FluxOR thallium flux, 20 min; hits give low values; B-score at 10 µM; actives 1.1% (n = 310,000); AID 2156;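 active = fluorescence ratio B-score at most minus 3 library SDs, with starting brightness B-score within 2 library SDs, cut at about -5.5 in these data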
KCNQ2 enhance: KCNQ2 (rat) channel potentiation. O88943. CHO-K1 KCNQ2, FluxOR thallium flux fluorescence; hits give high values. B-score at 10 µM. actives 0.54% (n = 310,000). AID 2239;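 active = fluorescence ratio B-score at least 3 SD of library B-scores, with initial fluorescence B-score within 3 of them, cut at about 5.3 in these data; same plate scores as AID 2156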;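 note: B-score of peak minus minimum over baseline fluorescence ratio after K+ and Tl+ stimulus; positive B-score means potentiation of KCNQ2 with more thallium influx and brighter signal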
Kir21 confirm: confirmation of mouse Kir2.1 potassium channel inhibitors; actives 41% (n = 2,300); shares compounds with KCNQ2 enhance; Kir2.1-expressing cells, FluxOR thallium flux fluorescence; hits give low values; Tl flux remaining, % of negative control (hits give low values), % at 10 µM;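 active = Primary-screen hit whose thallium flux fell at least 3 control SD below untreated wells in both duplicates, with normal baseline fluorescence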;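 note: 0% = blank wells without stimulus and 100% = stimulated no-compound controls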
HEK293 ctr: alters thallium flux in parental HEK293 cells, Kir2.1 counter-screen. shares compounds with KCNQ2 enhance. FluxOR thallium flux fluorescence; 0% = unstimulated blank wells. FluxOR signal as % of negative control (100 = no effect), % at 10 µM. actives 19% (n = 2,300);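 active = dye signal at least 3 control SD above or below untreated wells in both duplicates, raw fluorescence within 3, either direction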;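 note: percent is based on the flux ratio of peak minus minimum fluorescence over baseline F0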
CHO-K1 ctr: counter-screen for KCNQ2 potentiators: effect in parental CHO-K1 cells | activity increase over 3SD of controls, % at 10 µM | shares compounds with KCNQ2 enhance | actives 43% (n = 1,200) | FluxOR thallium flux fluorescence; zero = vehicle mean+3SD, 100% = vehicle-minus-blank window | AID 2282;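 active = signal rise of at least 3 SD above the untreated control mean, in both duplicate wells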;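 note: counter screen of KCNQ2 potentiator hits so any rise reflects channel-independent effects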
KCNQ1 pot spec: selectivity of KCNQ2 potentiators: effect on human KCNQ1; shares compounds with KCNQ2 enhance; CHO KCNQ1 stable, FluxOR thallium flux fluorescence; beyond 3SD, as % of vehicle-control signal; activation over 3SD threshold, % at 10 µM; actives 28% (n = 1,200); AID 2283;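 active = fluorescence ratio rise of at least 3 SD of vehicle wells above their mean, in both replicate wells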;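 note: 0% = vehicle mean plus 3 SD and 100% = vehicle minus unstimulated blank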
Target sequence (P51787 whole entry, looked up): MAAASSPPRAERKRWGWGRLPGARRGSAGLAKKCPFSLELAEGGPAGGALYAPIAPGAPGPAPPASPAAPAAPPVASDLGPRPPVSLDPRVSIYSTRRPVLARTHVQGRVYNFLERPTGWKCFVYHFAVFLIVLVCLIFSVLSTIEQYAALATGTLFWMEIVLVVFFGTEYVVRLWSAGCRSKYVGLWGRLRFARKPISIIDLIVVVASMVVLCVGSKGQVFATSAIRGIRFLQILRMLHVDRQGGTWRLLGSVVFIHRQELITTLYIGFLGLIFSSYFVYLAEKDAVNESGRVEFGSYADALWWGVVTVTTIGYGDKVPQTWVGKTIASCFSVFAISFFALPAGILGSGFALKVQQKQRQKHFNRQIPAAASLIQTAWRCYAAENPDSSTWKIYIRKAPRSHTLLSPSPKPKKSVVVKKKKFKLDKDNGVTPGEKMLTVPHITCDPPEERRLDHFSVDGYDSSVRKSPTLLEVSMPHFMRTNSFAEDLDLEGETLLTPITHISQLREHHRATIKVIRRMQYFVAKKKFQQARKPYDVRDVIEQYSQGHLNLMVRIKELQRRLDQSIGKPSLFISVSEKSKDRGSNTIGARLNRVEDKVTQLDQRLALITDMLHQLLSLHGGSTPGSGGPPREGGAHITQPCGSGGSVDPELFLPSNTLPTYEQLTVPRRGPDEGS
KCNQ2 pot conf: rat KCNQ2 channel potentiator confirmation | shares compounds with KCNQ2 enhance | CHO-KCNQ2 cells, FluxOR thallium flux fluorescence | potentiation, less the hit threshold, % at 10 µM | actives 68% (n = 1,200) | AID 2287;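 active = fluorescence ratio rising 3 SD or more over the vehicle control mean in both replicates, plus primary screen hit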;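 note: peak minus minimum thallium fluorescence divided by baseline after K/Tl stimulus; 0% = vehicle mean plus 3 SD and 100% = vehicle minus unstimulated blank difference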
Kir21 spec: mouse Kir2.1 off-target activity of KCNQ2 potentiators. activity over 3SD threshold, % at 10 µM. actives 2% (n = 1,200). AID 2345. shares compounds with KCNQ2 enhance. HEK293 Kir2.1, FluxOR thallium flux fluorescence;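 active = fluorescence ratio rise of at least 3 SD above the vehicle-control mean, seen in both replicates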;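 note: 0% = vehicle mean plus 3 SD and 100% = vehicle minus no-stimulus blank window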
KCNQ2 W236L pot: rat KCNQ2 W236L mutant potentiation by KCNQ2 potentiators | shares compounds with KCNQ2 enhance | CHO KCNQ2-W236L, automated patch clamp current | current increase over 3SD of negative controls (%), hits give high values, % at 25 µM | actives 10% (n = 940);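 active = current increase at least 3 SD of the untreated controls above them in both duplicate recordings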
The depositor's hits bear a star; i = inactive; . = no result given. Shown are actives, neighbours in structure and some others; about 1.6% of the full set was active somewhere.

SMILES	KCNQ2 inh	KCNQ2 enhance	Kir21 confirm	HEK293 ctr	others
CCOC(=O)N1CCN(C(=O)c2ccc(CS(=O)(=O)c3ccccc3OC)o2)CC1	i	0.24	.	.
NC(=O)C1CCN(C(=O)c2cc3ccccc3cc2O)CC1	i	.	.	.
O=C(Cc1ccc(Br)cc1)Nc1ccccc1N1CCCC1	i	18*	i	i	CHO-K1 ctr=-32;KCNQ1 pot spec=-28;KCNQ2 pot conf=52*;Kir21 spec=-56;KCNQ2 W236L pot=i
Cc1nn(-c2ccccc2)c(Cl)c1/C=C1\SC(=S)N(CCCCCC(=O)O)C1=O	i	1.5	.	.
Cc1ccc(S(=O)(=O)Oc2ccccc2/C=N/N=C(N)N)cc1	i	.	46%*	i
COc1ccc(Cc2nnc(SCC(=O)Nc3ccccc3)[nH]c2=O)cc1	i	0.37	.	.
CSC(=S)N/N=C/c1ccccc1	i	9.3*	i	218%*	CHO-K1 ctr=-7;KCNQ1 pot spec=9.4*;KCNQ2 pot conf=7.4*;Kir21 spec=-42;KCNQ2 W236L pot=i
CCOC(=O)NC(=S)Nc1ccc(C(C)(C)C)cc1	i	10*	i	i	CHO-K1 ctr=-11;KCNQ1 pot spec=-13;KCNQ2 pot conf=26*;Kir21 spec=-37;KCNQ2 W236L pot=i
N#C/C(=C\c1cccc(Br)c1)C(=O)N1CCCCC1	-8.5*	-8.5	45%*	i
CC1(C)Cc2c(C#N)c(NCc3ccco3)nc(-c3ccco3)c2CO1	i	0.49	.	.
O=C(N/N=C/c1ccc([N+](=O)[O-])cc1)c1[nH]ncc1Br	i	0.73	.	.
Cc1onc(-c2c(Cl)cccc2Cl)c1C(=O)N1CCOCC1	i	0.75	.	.
CC(=O)C1=C(C)NC(SCC(=O)c2ccc(F)cc2)=C(C#N)C1c1ccco1 (centres undefined)	i	4.8	.	.
COc1ccccc1-c1nnc(SC(C)C(=O)Nc2ccc(C(N)=O)cc2)o1 (centres undefined)	i	.	.	.
Cc1cc(C)n(CCC(=O)Nc2ccc3c(c2)OCCO3)n1	i	2.2	.	.
COc1ccc(CNC(=O)CN2C(=O)C(c3ccccc3)Oc3cccnc32)cc1 (centres undefined)	i	1.9	.	.
Cc1ccc(NC(=O)CCCCCN2C(=O)[C@@H]3Cc4ccccc4CN3C2=O)c(Cl)c1	i	.	.	.
Cc1ccc(C)c(S(=O)(=O)NCC(c2ccco2)N2CCc3ccccc3C2)c1 (centres undefined)	i	.	.	.
COCCCNC(=O)c1cc(-c2cccnc2)nc2ccc(S(=O)(=O)N3CCCCCC3)cc12	i	0.27	.	.
CCCn1cc(NC(=O)c2cc(-c3ccccc3)on2)cn1	i	5.7*	i	i	CHO-K1 ctr=24*;KCNQ1 pot spec=-15;KCNQ2 pot conf=-60
COc1cc(CNCCc2ccc(F)cc2)ccc1OCc1ccc(Cl)nc1	i	.	32%*	i
COc1ccc(C2CC(c3c(-c4ccccc4)c4cc(Cl)ccc4[nH]c3=O)=NN2S(C)(=O)=O)cc1 (centres undefined)	i	0.16	.	.
Cc1ccc(CNC(=O)c2ccc3c(=O)[nH]c4c(C(=O)NCC5CCCO5)sc(=S)n4c3c2)cc1 (centres undefined)	i	.	.	.
CCCn1c(SCC(=O)N2CCN(C(C)=O)CC2)nc2sc3c(c2c1=O)CCC3	i	6.1*	i	290%*	CHO-K1 ctr=15*;KCNQ1 pot spec=-16;KCNQ2 pot conf=24*;Kir21 spec=-40;KCNQ2 W236L pot=i
CCn1nc(C)cc1C(=O)Sc1cccc(Cl)c1	i	.	.	.
SMILES	KCNQ2 inh	KCNQ2 enhance	Kir21 confirm	HEK293 ctr	others
COc1ccc(Cc2nnc(SCC(=O)Nc3ccccc3C#N)o2)cc1	i	1.9	.	.
COc1ccc(OC)c(NC(=O)c2ccc(Cl)cc2)c1	i	6.5*	i	i	CHO-K1 ctr=-10;KCNQ1 pot spec=-12;KCNQ2 pot conf=9.8*;Kir21 spec=-27;KCNQ2 W236L pot=i
CCCCn1c(C(C)NC(=O)CC)nc2ccccc21 (centres undefined)	i	0.1	.	.
c1csc(C(c2nnnn2C2CCCCC2)N2CCCC3(CCCCC3)C2)c1 (centres undefined)	i	.	.	.
COc1ccc(OC)c(NC(=O)C2CC2c2ccccc2)c1 (centres undefined)	i	19*	i	72%*	CHO-K1 ctr=-5;KCNQ1 pot spec=8.9*;KCNQ2 pot conf=59*;Kir21 spec=-38;KCNQ2 W236L pot=i
Cc1ccc(C(C)C)c(OCCCCN2CCNCC2)c1	i	0.18	44%*	i
CCN(c1ccccc1)S(=O)(=O)c1ccc(C(=O)Nc2ccncc2)cc1	i	8.2*	i	i	CHO-K1 ctr=79*;KCNQ1 pot spec=-20;KCNQ2 pot conf=9.8*;Kir21 spec=-57;KCNQ2 W236L pot=i
CCS(=O)(=O)N1CCC(C(=O)NCc2cccc(OC)c2)CC1	i	0.09	.	.
O=C1ON=C(c2ccccc2)/C1=C\c1ccco1	i	.	.	.
Fc1ccc(CNCCC(Cc2ccccc2)c2ccco2)cc1 (centres undefined)	i	.	18%*	70%*
CC1CCN(S(=O)(=O)c2cnc[nH]2)CC1	i	1.2	.	.
C=CCn1cc(C(=O)OCC)c(=O)c2cc(F)c(F)cc21	i	0.4	.	.
Cc1ccc(N2C(=O)CC(N3CCc4ccccc43)C2=O)cc1Cl (centres undefined)	i	.	.	.
Cc1ccc(C(C)NC(=O)c2cccs2)cc1C (centres undefined)	i	8.5*	i	i	CHO-K1 ctr=-9;KCNQ1 pot spec=13*;KCNQ2 pot conf=2.3*;Kir21 spec=-29;KCNQ2 W236L pot=i
CC[C@@H]1[C@H]2CCCC(=O)N3CC[C@@H](C[C@H]1O)[C@@H]23	i	1.1	.	.
COc1ccc(S(=O)(=O)N2CCCCCC2)cc1C(=O)N(C)Cc1cccs1	i	1.4	.	.
Cc1ccc(C)c(C(=O)CCC(=O)Nc2ccc(F)cc2)c1	i	0.43	.	.
Cc1cccc(S(=O)(=O)N2CCCc3ccccc32)c1	i	.	i	i
Cc1ccc(NC(=O)NCCCc2ccccc2)cc1	i	6.3*	i	i	CHO-K1 ctr=5.9*;KCNQ1 pot spec=71*;KCNQ2 pot conf=-3;Kir21 spec=-36;KCNQ2 W236L pot=i
COc1ccc(N(C)C(=O)C2CCCN2S(=O)(=O)c2cccc3nsnc23)cc1 (centres undefined)	i	.	.	.
O=C(Nc1nnc(-c2ccc(Br)cc2)o1)c1ccco1	i	17*	i	i	CHO-K1 ctr=-6;KCNQ1 pot spec=-17;KCNQ2 pot conf=19*;Kir21 spec=-32;KCNQ2 W236L pot=i
C=CCc1cc(Cl)ccc1OCCCNC(C)C	i	0.39	.	.
O=C1Nc2ccccc2C1C(C[N+](=O)[O-])c1ccccc1 (centres undefined)	i	.	.	.
O=C(Cc1ccccc1)N/N=C/c1cc(Br)cc(Br)c1O	i	7*	i	i	CHO-K1 ctr=4.9*;KCNQ1 pot spec=-25;KCNQ2 pot conf=-9;Kir21 spec=-36;KCNQ2 W236L pot=i
CN(C)S(=O)(=O)c1ccc(Cl)c(C(=O)Nc2cccc3ncccc23)c1	i	0.68	.	.
CC(C)C(CCNC(=O)CN1C(=O)c2ccccc2C1=O)c1ccco1 (centres undefined)	i	.	.	.
O=C(O)CN1C(=O)C(=O)N(Cc2ccc(Cl)cc2Cl)C1=O	i	.	.	.
CCOC(=O)C1=C(CNCc2ccccc2Cl)NC(=O)NC1c1ccc2c(c1)OCO2 (centres undefined)	i	.	.	.
